FUS suppressor: qHTS for Suppressors of FUS Proteinopathy: Primary screen using FUS-linked yeast assay. S. cerevisiae FUS-expressing, growth rescue, OD600, 24 h. Potency, µM (highest dose often 76.6 µM), usual class: activators. 390,000 compounds, 0.24% hits;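 note: plate controls were DMSO vehicle for no effect and reference control for full effect; nearly all actives have a fitted effect of over 55% in size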
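Galactose (2%) drives FUS expression in yeast precultured in raffinose; seeding density OD 0.005. Test compounds incubated 24hr at 30C and 99% humidity before absorbance at 600 nm was measured.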
ClpP mod: qHTS Assay for Activators of ClpP. purified B. subtilis ClpP, FRET peptide cleavage, 20 min. Potency, µM (titrated, usually from 57.5 µM), inactives show at the highest dose activity change, negative = active. 340,000 compounds, 1.9% hits. AID 651965, 2013; active = well fitted falling curve with a large enough effect; inconclusive = small, poorly fitted or top-dose-only effect; inactive = no such curve, though single readings can be large or run the other way; note: the source files actives as falling curves though it sought activators and does not explain the sign; nearly all actives have a fitted effect of over 65% in size
Target sequence (P80244 whole entry, looked up): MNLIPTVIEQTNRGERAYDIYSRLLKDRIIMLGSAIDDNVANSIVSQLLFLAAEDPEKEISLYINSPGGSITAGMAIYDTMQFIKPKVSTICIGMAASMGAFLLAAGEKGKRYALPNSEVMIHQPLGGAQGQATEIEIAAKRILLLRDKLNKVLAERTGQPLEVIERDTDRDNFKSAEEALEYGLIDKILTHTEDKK
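Buffer: 100 mM Tris/HCl pH8, 100 mM KCl, 0.05% low protease BSA, 2.5% glycerol, 0.01% Tween-20. ClpP 10 microg/mL final; 20 min RT; delta FRET normalized to ADEP and DMSO controls.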
aSyn rescue: qHTS of alpha-syn Inhibitors; Yeast expressing alpha-synuclein, growth rescue, BacTiter-Glo, 24 h; Potency, µM (top dose mostly 46.1 µM), for inactives: at the highest dose growth rescue (activation), usual class: activators; 370,000 compounds, 0.14% hits; AID 652106, 2013; note: % of control where 0% means no effect; nearly all actives have a fitted effect of over 65% in size
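Readout is rescue of growth in alpha-synuclein-expressing yeast, so inhibitors of toxicity appear as activators. Growth after 24 hr at 30 deg C in galactose medium is quantified by luminescence.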
Abeta rescue: qHTS for compounds that reverse cellular toxicity of Amyloid beta (A-beta) peptide in yeast: Primary Screen; yeast expressing A-beta42, growth rescue, OD600, 48 h; response scale: 0% DMSO, 100% iron-clioquinol control; Potency, µM (doses to about 46.1 µM), most hits filed as activators; 410,000 compounds, 0.063% hits; AID 1347071, 2019; note: nearly all actives have a fitted effect of over 55% in size
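Yeast growth medium received pinned compounds, then yeast cells expressing toxic A-beta were added; plates incubated at 30 C for 48 hr. Growth read as absorbance at 600 nm, normalized to DMSO and equimolar FeCl3 plus clioquinol controls.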
Mm-Cpn inhibitor: Inhibitors of TCP-1 ring complex (TRiC) of Methanococcus maripaludis (MmCpn): qHTS | Chaperonin Mm-Cpn (Methanococcus maripaludis) | purified Mm-Cpn ATPase, ADP Transcreener TR-FRET | Potency, µM (highest dose often 76.9 µM), inactives show top-dose activity, negative = inhibition, hits mostly inhibitors | 330,000 compounds, 0.031% hits | AID 504842, 2011; note: % is set by controls: 0 for no effect and ±100 for the full control effect; nearly all actives have a fitted effect of over 80% in size
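Quantitative HTS used 25 nM Mm-CPN and 10 uM ATP in magnesium/KCl Tris buffer, pH 7.4, with 1 mM DTT. Hydrolysis ran 30 min at 37°C; ADP was read by HTRF.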
TDP43 rescue: qHTS of TDP-43 Inhibitors; TDP-43 expressing yeast growth rescue, BacTiter-Glo, 24 h; 410,000 compounds, 1.8% hits; Potency, µM (highest dose often 46.1 µM), without a hit: top-dose growth rescue (activation), most hits filed as activators; note: % of control where 0% means no effect; nearly all actives have a fitted effect of over 50% in size
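Galactose-induced TDP-43 yeast, OD600=0.02, compound pinned; 24 hr, 30 deg C; BacTiter-Glo luminescence for growth. Inhibitors of TDP-43 toxicity read as activators.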
Numbers without * were called inactive; i = inactive; ? = inconclusive; . = no result shown; [ ] = another dose, or the depositor's remark. Most compounds without a hit are left out; they make up all but 3.6% or so of the library. Unless noted, calls come from the whole dose curve; as a rule, active = well fitted curve in the direction sought with a large enough effect; inconclusive = small, poorly fitted or top-dose-only effect, or another doubt; inactive = no such curve, though single readings can be large; an effect the other way counts as inactive or inconclusive. Potency is the fitted concentration of half-maximal effect.

SMILES	FUS suppressor	ClpP mod	aSyn rescue	Abeta rescue	Mm-Cpn inhibitor	TDP43 rescue
N#CC1(NC(=O)CSc2n[nH]c(-c3ccccc3)n2)CCCCC1	i	14µM*	1%	i	0%	?
O=C(Nc1ccc(Cl)cc1Cl)[C@@H]1CC=C[C@@H]2CCN(C3CCCCC3)C(=O)[C@@H]21	.	0%	.	.	.	.
CC(=O)c1c(C)[nH]c(C(=O)OCc2cccc(Cl)c2)c1C	i	-7%	-9%	i	0%	16µM*
CC(=O)Nc1ccc(C(=O)N2CCCCC2c2cc(C(=O)Nc3ccccc3)no2)cc1 (centres undefined)	i	-4%	2%	i	.	11%
COc1ccc(OC(C)C(=O)Nc2cccc([N+](=O)[O-])c2)cc1 (centres undefined)	.	20%	-8%	i	3%	10µM*
COc1ccc(OCC2c3cc(OC)c(OC)cc3CCN2C(=O)c2c(F)cccc2F)cc1 (centres undefined)	?	1%	12%	i	.	27%
N#Cc1ccccc1NC(=O)COC(=O)c1cccs1	i	0%	-7%	i	1%	10µM*
CCOC(=O)c1sc(N2C(=O)C(O)=C(C(=O)c3ccco3)C2c2ccco2)nc1C (centres undefined)	28µM*	.	6%	i	-1%	-15%
Cc1cccc(OCC(=O)OCc2cc(=O)n3nc(C4CCCCC4)sc3n2)c1	i	-5%	.	i	.	-7%
CCc1nc2n[nH]c(N)c2c2c1CSC(C)(C)C2	i	1%	5%	i	1%	6%
Cc1cc(=O)oc2cc(OCC(=O)N3CCOCC3)ccc12	?	16µM*	0%	i	0%	-18%
O=C(NCc1ccccc1)c1c2c(nc3ccccc13)C(=O)N(C1CCCCC1)C2	i	-28%	.	i	.	15%
O=C(CNC(=O)c1ccccc1)OCc1cc(=O)n2nc(C3CC3)sc2n1	i	-6%	.	i	.	5%
CC(C)(C)C1CCc2sc(C(=O)NNC(=O)CCl)cc2C1 (centres undefined)	i	1%	1%	i	-1%	13µM*
CC(=O)NC(Cc1ccc(I)cc1)C(=O)NCC(N)C(=O)c1ccccc1 (centres undefined)	.	-1%	9%	.	.	.
O=C(Nc1ccccc1N1CCOCC1)c1ccc(F)c(S(=O)(=O)N2CCOCC2)c1	i	-1%	-4%	i	-3%	14%
CC1Oc2ccccc2C(=O)N(CC(=O)c2ccc3c(c2)OCCO3)C1=O (centres undefined)	i	2%	25%	i	-6%	18µM*
COc1ccc(-c2nc(CSCC(=O)N3CCc4ccccc4C3)c(C)o2)cc1OC	i	4%	3%	i	-1%	?
COc1ccc(-c2n[nH]c(C)c2-c2cnn(-c3ccccc3)c2)c(O)c1	?	-10%	13%	i	-2%	22µM*
Cc1cccc(-c2noc(-c3ccc(N4CCN(C)CC4)c([N+](=O)[O-])c3)n2)c1	i	1%	.	i	.	-49%
O=[N+]([O-])c1ccc2nc(CNc3nc(N4CCOCC4)nc4c3ncn4-c3ccsc3)[nH]c2c1	i	.	.	.	.	.
Cc1ccc2c(c1)c1c3n2CCN(C(=O)c2cccc(C(F)(F)F)c2)C3CCC1 (centres undefined)	i	-3%	.	i	.	15%
CCSc1nc2sc3c(c2c(=O)[nH]1)CCCC3	i	-5%	2%	i	0%	7%
CCOc1ccc(S(=O)(=O)Nc2cc(SCC(=O)O)c(O)c3ccccc23)cc1	i	29%	-10%	i	-1%	17%
COc1ccc(Cn2c(CCC(=O)Nc3cccc(OC)c3)nc3cccnc32)cc1	i	-2%	.	i	.	9%
SMILES	FUS suppressor	ClpP mod	aSyn rescue	Abeta rescue	Mm-Cpn inhibitor	TDP43 rescue
CCOC(=O)c1nn(-c2ccccc2)c(=O)c2c(N)scc12	i	-2%	-27%	i	-3%	-19%
COc1cccc(-c2cnc(NCc3cc(Cl)ccc3O)n2C)c1	i	28µM*	-2%	i	-1%	-1%
c1coc(-c2cc3nc(NCc4ccc5c(c4)OCO5)ccn3n2)c1	i	4%	6%	i	.	18µM*
CCOC(=O)N1CCN(C(=O)C[C@H]2C[C@@]3(C(=O)OC)C(=C[C@H](C(C)C)O[C@@H]3C3CC3)N(CCC3=CCCCC3)C2=O)CC1	13µM*	.	.	.	.	.
CCCCCSc1nc2c(c(=O)[nH]c(=O)n2C)n1CC	i	2%	-9%	i	.	13µM*
O=C(NCCc1csc(-c2ccccc2)n1)c1ccco1	i	-2%	6%	i	-1%	?
C=C1c2nc3ccccc3n2C=C(c2ccc(C)cc2)N1c1ccccc1	.	?	-26%	i	.	14µM*
Cc1csc(N/N=C/c2ccccc2F)n1	i	.	-1%	i	1%	?
CCN(CC)CCCN(Cc1cc2cc3c(cc2[nH]c1=O)OCO3)C(=O)Nc1ccccc1OC	i	32µM*	-3%	i	0%	-19%
CCOc1ccc(NC(=O)N2CC3CCCN3c3ccccc32)cc1 (centres undefined)	i	-4%	.	i	.	0%
O=C(NCCc1ccccc1)c1nn(-c2ccc(F)cc2)nc1CO	i	?	.	i	.	10%
COC(=O)c1sccc1Oc1c(Cl)cccc1[N+](=O)[O-]	i	.	2%	i	-4%	20µM*
Cn1c2ccccc2c2ncn(CCN3CCOCC3)c(=O)c21	i	32µM*	0%	i	1%	22%
CNC(=O)NC(=O)COC(=O)c1n[nH]c2ccccc12	i	.	1%	i	1%	-12%
N/C(=N\OC(=O)c1ccco1)c1ccc(Br)cc1	i	0%	-48%	i	-10%	14µM*
COc1ccc(-c2csc(-n3cccn3)n2)cc1	i	0%	2%	i	0%	10µM*
Cc1nc(-c2ccccc2)sc1CCNC(=O)c1ccco1	i	4%	-14%	i	.	18µM*
OC(CN1C2=NCCCN2c2ccccc21)c1ccc(Cl)cc1 (centres undefined)	i	3%	-1%	i	-1%	11%
